High-throughput results: PubChem, National Center for Advancing Translational Sciences (NCATS)
Rows were chosen to be rich in hits. Some 3.8% of all compounds tested hit in one or more screens of this group.
Nrf2 inh: Nrf2 pathway inhibition. A549 ARE-Fluc reporter, luciferase luminescence, 18-24 h. Potency, µM (titrated, usually from 46 µM), without a hit: at the highest dose activity change, negative = inhibition, most hits filed as inhibitors. 360,000 tested, 2.1% active; note: % is set by controls: 0 for no effect and ±100 for the full control effect; nearly all actives have a fitted effect of over 60% in size
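Cells were seeded and rested 2 h, then exposed to compounds for 18-24 h. CellTiter-Fluor was read first as a viability measure. BugLite was added 15 min before the final luminescent read of ARE-luciferase activity in A549 cells.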
A549 viability: counter-screen for Nrf2 inhibitors: cytotoxicity in A549 cells | 390,000 tested, 0.16% active | A549 ARE-Fluc cells, CellTiter-Fluor viability, 18-24 h | Potency, µM (series often up to 46 µM), for the others: at the highest dose activity change, negative = cytotoxicity, usual class: inhibitors; note: % is set by controls: 0 for no effect and ±100 for the full control effect
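A549 ARE_Fluc cells in 5% FBS OPTI-MEM were exposed to compounds in concentration-response for 18-24 h at 37 deg C. Viability was read by CellTiter-Fluor fluorescence (Ex 405/Em 525) after 30 min, before the luciferase read.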
ELG1 DNA repair: inhibitors of ELG1-dependent DNA repair in HEK293T cells; HEK293T ELG1-luciferase reporter, luminescence, 16 h; DNA damage induced by 5-fluorouridine; Potency, µM (series often up to 46.1 µM), without a hit: at the highest dose activity change, negative = inhibition, usual class: inhibitors; 330,000 tested, 2.3% active; AID 504467; note: % is set by controls: 0 for no effect and ±100 for the full control effect; nearly all actives have a fitted effect of over 55% in size
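Overnight (16 hr) co-exposure of 2,000 cells/well to 5-fluorouridine and compound at 37 °C preceded detection. Luciferase was quantified via ONE-Glo luminescence; loss of signal denotes inhibition.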
Nrf2 ARE act: Nrf2 pathway activation; AREc32 ARE-luciferase reporter (MCF7-derived line), luminescence, 24 h; Potency, µM (highest dose often 46.1 µM), for the others: top-dose activation, hits mostly activators; 410,000 tested, 0.31% active; AID 624171; note: % of control where 0% means no effect; nearly all actives have a fitted effect of over 65% in size
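Steps: seed AREc32_Fluc cells (1000/well, 5% FBS OPTI-MEM); incubate overnight at 37 deg C; add 23 nL compound; incubate 24 hr; add Steady-Glo; hold 30 min RT; read luminescence.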
IDH1 R132H inh: inhibitors of human mutant IDH1 R132H; O75874; IDH1-R132H enzyme, NADPH consumption, diaphorase/resazurin fluorescence; Potency, µM (titrated, usually from 76.6 µM), for inactives: at the highest dose activity change, negative = inhibition, hits mostly inhibitors; 390,000 tested, 0.093% active; AID 602179; note: % is set by controls: 0 for no effect and ±100 for the full control effect; nearly all actives have a fitted effect of over 65% in size
Target sequence (O75874 whole entry R132H, stated change not applied): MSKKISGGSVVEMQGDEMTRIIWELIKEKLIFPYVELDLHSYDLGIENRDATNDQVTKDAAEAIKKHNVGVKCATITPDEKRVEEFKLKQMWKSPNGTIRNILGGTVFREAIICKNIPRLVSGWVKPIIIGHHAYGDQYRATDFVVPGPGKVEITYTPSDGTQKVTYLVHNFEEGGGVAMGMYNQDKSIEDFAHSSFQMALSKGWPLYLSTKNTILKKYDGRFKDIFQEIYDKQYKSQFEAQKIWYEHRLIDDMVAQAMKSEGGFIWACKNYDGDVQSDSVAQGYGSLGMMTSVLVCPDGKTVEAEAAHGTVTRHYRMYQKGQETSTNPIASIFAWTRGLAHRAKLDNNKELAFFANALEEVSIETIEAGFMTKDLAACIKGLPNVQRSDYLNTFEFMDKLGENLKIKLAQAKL
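IDH1-R132H (0.5 ug/mL dispensed) in pH 7.5 Tris buffer was preincubated 30 min with compound, then given a substrate mix of 0.016 mM NADPH and 2 mM alpha-KG for 80 min at room temperature; remaining NADPH was read by diaphorase/resazurin fluorescence.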
Active calls of the source: *; ? = inconclusive; nt = not tested or not shown; [ ] = dose if it differs, or a comment. Calls come from the whole dose curve; as a rule, active = well fitted curve in the direction sought with a large enough effect; inconclusive = small, poorly fitted or top-dose-only effect, or another doubt; inactive = no such curve, though single readings can be large; an effect the other way counts as inactive or inconclusive. Potency is the fitted concentration of half-maximal effect.

SMILES	Nrf2 inh	A549 viability	ELG1 DNA repair	Nrf2 ARE act	IDH1 R132H inh
COc1cccc(CN(Cc2ccccc2F)S(=O)(=O)c2ccc(S(=O)(=O)NCc3ccccc3)cc2)c1	-6.8%	-2.5%	1.0%	0.0%	3.4%
CC(=O)OC1CC2(C)/C(=N\O)CCC2C2CCc3cc(O)ccc3C12 (stereo not given)	?	-4.1%	-7.8%	-0.5%	1.5%
COc1ccc(-n2c(SCC#N)nnc2-c2ccc(NS(=O)(=O)c3ccc(C)cc3)cc2)cc1	10.3µM*	-17.7%	?	1.9%	-2.3%
CC(=O)N1CCCc2cc(S(=O)(=O)Nc3ccc(C)c(C)c3)ccc21	?	-0.8%	nt	nt	nt
COc1ccc(CN2CCN(C(=O)c3ccc(S(=O)(=O)N4CCCCCC4)cc3)CC2)cc1	?	-3.4%	10.3µM*	3.6%	1.8%
CCCCOc1ccc(C(=O)Nc2ccncc2)cc1	9.2µM*	-7.9%	?	3.9%	4.9%
Oc1ccc(CNc2ccc(F)cc2F)c2cccnc12	10.3µM*	-17.4%	nt	nt	nt
COc1cccc(N(C(=O)Cc2cccs2)C(C(=O)NC2CCCC2)c2ccncc2)c1 (stereo not given)	?	-1.6%	17.8%	0.4%	-9.8%
O=[S+]([O-])(c1ccc(N2CCOCC2)nc1)N1CCN([S+](=O)([O-])c2c(F)cccc2F)CC1	-19.9%	-0.9%	nt	nt	nt
O=C(/C=C\c1ccccc1[N+](=O)[O-])Nc1ccccc1	?	-1.4%	?	11.2µM*	-8.1%
O=C(Oc1c(CN2CCOCC2)cc(Cl)c2cccnc12)c1ccccc1Cl	-23.1%	-24.4%	11.6µM*	?	8.3%
CC(NC(=O)c1ccco1)c1ccc(-n2ccnc2)cc1 (stereo not given)	7.1%	15.9%	10.2%	1.7%	6.2%
COc1ccc2c(c1)c1c(c(=O)n(-c3ccc(OC)c(OC)c3)c(=O)n1Cc1ccc(F)cc1)n2C	-6.0%	9.7%	nt	-0.2%	-16.4%
CCN(CC)c1ccc(S(=O)(=O)N2CCOCC2)cc1NC(=O)CNCc1cccc(Cl)c1	25.9µM*	?	nt	-0.5%	2.9%
CC(NC(=O)CN1C(=O)NC(Cc2ccccc2)(Cc2ccccc2)C1=O)C12CC3CC(CC(C3)C1)C2 (stereo not given)	25.9µM*	?	-11.6%	-0.6%	5.3%
COc1ccc2[nH]c3nc(SCc4nnc(-c5ccccc5)o4)nnc3c2c1	-17.2%	nt	16.4µM*	0.6%	2.2%
Cc1ccc(-n2cnc3c(sc4nccc(N(C)C)c43)c2=O)cc1	nt	-3.4%	10µM*	0.4%	3.2%
O=[N+]([O-])c1cc(Cl)cc(/C=N/NC(=S)Nc2ccc(S(=O)(=O)N3CCOCC3)cc2)c1O	-11.9%	-4.7%	13µM*	5.1%	?
Clc1ccc2ccc3cccnc3c2n1	-15.7%	-12.0%	7.0%	0.4%	-2.6%
COc1ccc(OC)c(N/C(C)=C/C(=O)c2ccncc2)c1	-7.7%	-16.0%	?	-0.3%	9.9%
Nc1nc(-c2ccc3c(c2)NC(=O)CO3)cs1	11.9%	2.5%	?	2.1%	6.1%
CCOC(=O)N1CCC(NC(=O)C2CCCN(Cc3nc(-c4cccc(Cl)c4)oc3C)C2)CC1 (stereo not given)	16.4µM*	-15.5%	9.2µM*	0.7%	22.6%
O=[S+]([O-])(c1ccc2c(c1)OCCO2)N1CCN([S+](=O)([O-])c2c(F)cc(O)cc2F)CC1	16.9%	0.5%	nt	nt	nt
CC(C)(C)c1ccc(C2Sc3ccccc3NC3=C2C(=O)c2ccccc23)cc1 (stereo not given)	18.4µM*	?	nt	-1.1%	-13.0%
COc1ccc(N(CC(=O)NCCc2ccccc2)S(=O)(=O)c2c(C)nn(C)c2C)cc1	6.1%	13.5%	nt	-0.1%	1.1%
SMILES	Nrf2 inh	A549 viability	ELG1 DNA repair	Nrf2 ARE act	IDH1 R132H inh
Cc1cc(N=Cc2c(O)n(-c3cccc(C(F)(F)F)c3)c(=O)c3ccccc23)no1	?	-6.9%	9.2µM*	-0.8%	4.4%
CCN(CC)c1ccc(N=Nc2nn(C)c(C)c2[N+](=O)[O-])cc1	?	20.6µM*	?	3.2%	5.1%
CCc1nnc(NC(=O)CSc2nc3c([nH]c4ccccc43)c(=O)n2-c2ccc(Cl)cc2)s1	nt	-6.4%	nt	0.1%	-8.1%
CCn1c(COc2ccc(C)cc2)nnc1SCc1nc2ccccc2[nH]1	18.4µM*	-27.4%	?	3.2%	0.8%
Cc1c(P(=S)(c2ccccc2)c2ccccc2)[n+]2ccccc2n1Cc1ccccc1	-18.4%	3.0%	nt	nt	nt
COc1ccc(NS(=O)(=O)c2ccccc2C(=O)O)cc1	4.6%	9.7%	nt	nt	nt
O=C(C(NS(=O)(=O)c1cccs1)c1ccccc1)N1CCN(c2ccccc2F)CC1 (stereo not given)	-19.5%	20.3%[1.84 µM]	-14.5%	-0.1%	0.8%
NC(COCc1ccccc1)c1csc(Nc2ccccn2)n1 (stereo not given)	nt	nt	nt	6.0%	nt
CCOC(=O)N1CC=C2C(C#N)=C(N)C(C#N)(C#N)[C@H](c3ccc(OC(C)C)c(OCC)c3)[C@H]2C1	nt	-0.3%	13µM*	26.2%	?
Cc1c(C(=O)NC(C)c2ccccc2)sc2ncnc(N(C)C3CCCCC3)c12 (stereo not given)	nt	-4.6%	nt	-0.1%	0.0%
Cc1ccc(-c2nc(NC(=O)c3nn(C)cc3[N+](=O)[O-])sc2C)cc1C	25.9µM*	-21.2%	9.2µM*	?	4.7%
Cc1sc2ncnc(SCC(=O)c3ccc4c(c3)OCCO4)c2c1-c1ccccc1	?	4.2%	10.3µM*	0.3%[9.22 µM]	5.8%
O=C(c1ccccc1)N1CCN(c2ncnc3c2cnn3-c2ccccc2)CC1	?	-4.1%	-4.5%	4.0%	2.9%
CC1CCCCN1S(=O)(=O)c1ccc(C(=O)Nc2nnc(C3CC3)o2)cc1 (stereo not given)	13µM*	-16.3%	-12.2%	-0.9%	-16.0%
CCn1ccc2cc(S(=O)(=O)N3CCC(C(=O)NCCc4ccccc4Cl)CC3)ccc21	nt	-0.7%	nt	0.0%	-1.7%
CCCCC1CCC(C(=O)N2CC(=O)Nc3ccc(Br)cc3C2c2ccc(F)cc2)CC1 (stereo not given)	4.4%[9.27 µM]	-20.1%	nt	2.8%	0.0%
Cc1ccc(S(=O)(=O)N2CCOCC2)cc1NC(=O)CNCc1ccc(Cl)cc1Cl	13µM*	-0.4%	23.1µM*	0.0%	-3.6%
O=C(CSc1nc2c(c(=O)n1-c1ccccc1)SCC2)N1CCN(c2ccccc2)CC1	?	-7.0%	23.1µM*	0.0%	-3.5%
CCCSc1nc(=O)c2c(n1C)NC(=O)CC2c1cccc(F)c1F (stereo not given)	9.9%	9.1%	nt	0.1%	8.2%
CCOC(=O)c1ccc(NC(=S)N2CCSC2c2ccc(OC)cc2)cc1 (stereo not given)	-11.2%	-3.3%	12.7%	2.4%	3.6%
Cc1cccc(NC(=O)c2ccc(S(=O)(=O)N3CCCCC3)cc2)n1	?	0.3%	?	3.4%	-2.6%
CC(C)n1c(NCCc2ccccc2)nc2c1c(=O)n(C)c(=O)n2C	13µM*	-4.6%	18.4µM*	-0.2%	-0.5%
COc1ccc2ccccc2c1CN1CCN(C(=O)c2ccccc2)CC1	nt	-2.6%	18.4µM*	2.6%	9.8%
